# Screens from PubChem BioAssay.
# Only some compounds are listed: those with a hit (about 19% of all), similar ones and a draw of the others.
# DT40 TDP1 no CPT: qHTS for Inhibitors of human tyrosyl-DNA phosphodiesterase 1 (TDP1): qHTS in cells in absence of CPT; DT40 Tdp1-/- hTDP1 cells, no CPT, ATP luminescence, 48 h; Potency, µM (doses to about 46.2 µM), inactives show at the top dose activity change, negative = growth inhibition, usual class: inhibitors; 420,000 compounds, 15% hits; AID 686978, 2013; also: potency is read from the fitted curve at half-maximal effect; nearly all actives have a fitted effect of over 55% in size
#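 DT40 Tdp1-/-;hTDP1 cells, no CPT (DMSO vehicle only), 400 cells/well; compounds pin-transferred; ≥48 hr, 37 °C; CellTiter-Glo 30 min RT dark, luminescence read.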
# TDP1 cell CPT: qHTS for Inhibitors of human tyrosyl-DNA phosphodiesterase 1 (TDP1): qHTS in cells in presence of CPT; 420,000 compounds, 12% hits; chicken DT40 Tdp1-/-;hTDP1 cells + 20 nM CPT, ATP luminescence, 48 h; Potency, µM (highest dose often 46.2 µM), without a hit: at the highest dose activity change, negative = growth inhibition, actives largely listed as inhibitors; also: potency is read from the fitted curve at half-maximal effect; nearly all actives have a fitted effect of over 55% in size
#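 Cell growth measured by CellTiter-Glo luminescence after a minimum 48 h, 37 C compound exposure with 20 nM CPT in Tdp1-knockout DT40 cells stably expressing hTDP1, seeded 400/well; qHTS titration format.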
# HT1080 IDH1KD tx: qHTS for induction of synthetic lethality in tumor cells producing 2HG: qHTS for the HT-1080-IDH1KD cell line | HT-1080 IDH1 knockdown viability, ATP luminescence, 48 h | Potency, µM (top dose mostly 46.1 µM), for inactives: at the highest dose activity, negative = toxicity, most hits filed as cytotoxic | 360,000 compounds, 2% hits;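 also: potency is read from the fitted curve at half-maximal effect; 0% = DMSO wells and -100% = cell-free medium wells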
#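 In this qHTS, HT-1080 cells depleted of IDH1 are exposed for 48 h at 37 °C to compound titrations. Toxicity is scored from CellTiter-Glo luminescence, with DMSO as full viability and medium alone as none.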
# HT1080-NT tox: qHTS for induction of synthetic lethality in tumor cells producing 2HG: qHTS for the HT-1080-NT fibrosarcoma cell line | HT-1080-NT fibrosarcoma viability, CellTiter-Glo ATP luminescence, 48 h | AID 686970, 2013 | 360,000 compounds, 1.6% hits | Potency, µM (highest dose often 46.1 µM), inactives show top-dose activity, negative = less viability, most hits filed as cytotoxic;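 also: NT is the 2HG producing partner of a matched IDH1 knockdown line; potency is read from the fitted curve at half-maximal effect; 0% = DMSO-treated cells and -100% = media-only wells without cells; nearly all actives have a fitted effect of over 55% in size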
#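 Read-out is CellTiter-Glo luminescence after 10 minutes at room temperature, following 48 hours' compound treatment of HT-1080-NT cells (750 cells/well, RPMI, 5% FBS, 37 degrees C).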
# IL1B secr inh: qHTS for Inhibitors of Inflammasome Signaling: IL-1-beta AlphaLISA Primary Screen. THP-1 LPS/ATP IL-1B secretion, AlphaLISA, 16 h; stronger effect = lower value. activity change, % at 57.5 µM. 360,000 compounds, 4.7% hits. AID 743279, 2014; in the data active = activity change below about -50%; inconclusive = mostly about -30% to -49%
#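 Secreted IL-1B measured by AlphaLISA bead assay after 16 h compound exposure of THP-1 cells; compounds (final up to 57.5 uM) added 1 h before LPS (250 ng/mL) and ATP (1.25 mM) stimulation; lower signal means less secretion.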
# uPA generation: qHTS for Inhibitors of Cell Surface uPA Generation. cell surface uPA generation assay, qHTS. Potency, µM (series often up to 38.3 µM), without a hit: at the highest dose activity change, negative = inhibition, actives largely listed as inhibitors. 330,000 compounds, 0.31% hits. AID 540303, 2011; active = well fitted inhibition curve with a large enough effect; inconclusive = small, poorly fitted or top-dose-only effect; inactive = no such curve, though single readings can be large or run the other way; tested in mouse RAW 264.7 cells; also: potency is read from the fitted curve at half-maximal effect; nearly all actives have a fitted effect of over 55% in size
# * = called active by the depositor; u = inconclusive; x = no result given; [ ] = remark or other dose. Unless noted, calls follow the shape of the dose curve; as a rule, active = well fitted curve in the direction sought with a large enough effect; inconclusive = small, poorly fitted or top-dose-only effect, or another doubt; inactive = no such curve, though single readings can be large; an effect the other way counts as inactive or inconclusive. Unless noted, % is scaled to controls: 0 for no effect and ±100 for the full control effect.
SMILES,DT40 TDP1 no CPT,TDP1 cell CPT,HT1080 IDH1KD tx,HT1080-NT tox,IL1B secr inh,uPA generation
Cc1ccc(C(=O)NC(=S)NNC(=O)COc2ccc([N+](=O)[O-])cc2)cc1,14.6µM*,u,-17.1%,-16.6%,43.7,11.6%
CCn1cc(C(=O)OCC(=O)OC2CC(C)CCC2C(C)C)c(=O)c2ccc(C)nc21 (stereo not drawn),u,18.4µM*,u,u,-15.5,-0.6%
C=CCn1c(C)cc(C(=O)Cn2c(C(C)O)nc3ccccc32)c1C (stereo not drawn),9.2µM*,20.6µM*,5.0%,-0.5%,3.4,-12.4%
COc1ccc(N2CC(C(=O)N[C@@H](C)C(=O)NCc3ccccc3OC)CC2=O)cc1 (stereo partly drawn),-1.8%,4.8%,0.0%,9.6%,-8.7,14.2%
O=C(N/N=C/c1ccccc1OCc1ccccc1)c1cccnc1,29.1µM*,u,-14.6%,-4.2%,8.8,u
CCN1CCCC1Cn1cnc2c([nH]c3ccc(C)cc32)c1=O (stereo not drawn),-17.2%,-23.2%,5.2%,1.8%,-58.4*,-1.6%
CCN=C1SC(CC(=O)NCc2ccccc2)C(=O)N1CC (stereo not drawn),22.1%,1.2%,5.2%,9.8%,-6.2,5.7%
COc1ccc(NC(=O)CN(C)C(=O)C2CCCO2)cc1 (stereo not drawn),13.8%,-8.8%,1.1%,-5.9%[9.24 µM],-1.1,-1.0%
O=C(NCc1ccc(F)cc1)C1CCCN(C(=O)NCc2ccccc2)C1 (stereo not drawn),-16.6%,9.9%,4.1%,2.2%,2.3,-2.8%
Cc1ccc(F)c([C@H]2[C@H]3C=CC[C@@H](C)[C@@H]3C(=O)N2Cc2ccccc2)c1,u,u,-17.3%,-2.3%,91.0,u
COc1ccc(NC2CCCN(C(=O)c3cccs3)C2)cc1 (stereo not drawn),-8.6%,-20.5%,3.8%,3.5%,-13.6,-3.8%
CN(C(=O)c1ccc(Cl)c([N+](=O)[O-])c1)C1(C)CCS(=O)(=O)C1 (stereo not drawn),-2.0%,7.3%,2.2%,4.3%,u,-0.6%
CCC(C(=O)OC(C)C(=O)Nc1ccc(Cl)cn1)c1ccccc1 (stereo not drawn),19.0%,-1.0%,7.9%,24.0%,21.8,7.6%
COC(=O)N/N=C/c1cc(Cl)c(OCc2ccc(F)cc2)c(OC)c1,u,-14.4%,u,-25.7%,8.7,7.1%
Cc1ccc(OC(=S)Nc2ccc(F)cc2)cc1,-14.2%,2.7%,2.1%,-4.1%,-18.2,2.1%
CNC(=S)SCCOc1ccccc1,-24.7%,-23.5%,0.3%,-0.2%,-3.4,1.9%
COc1cc(C2CC(=O)C3=C(C2)Nc2ncnn2C3c2cccs2)cc(OC)c1OC (stereo not drawn),0.5%,-1.0%,-15.1%,u,23.3,0.3%
CC(=O)c1ccc(NS(=O)(=O)c2c(C)nc3scc(C)n3c2=O)cc1,-11.5%,-23.5%,x,x,x,x
O=C(c1ccccc1)N1CCN(CCc2ccncc2)CC1,-4.5%,-16.6%,x,x,x,x
COC1OC2COC(c3ccccc3)OC2C2OC(c3ccccc3)OC12 (stereo not drawn),u,-28.8%,4.8%,0.9%,32.0,x
CC1Cc2cc(/C=C3/SC(N4CCC(C(N)=O)CC4)=NC3=O)ccc2O1 (stereo not drawn),18.4µM*,14.6µM*,u,u,x,-7.6%
O=C(O)c1ccc(NC(=O)[C@H](Cc2ccc(O)cc2)NC(=O)c2ccccc2)cc1,-1.4%,-13.7%,x,x,x,x
c1ccc(Cn2nnc3c(N4CCC5(CC4)OCCO5)ncnc32)cc1,u,-18.4%,-12.6%,-3.9%,8.4,2.1%
Cc1cc(OCCN2CCC(Cc3ccccc3)CC2)ccc1[N+](=O)[O-],u,u,u,u,-74.2*,-2.3%
COc1cc(CNC(=O)c2sc3ncccc3c2-n2cccc2)cc(OC)c1OC,10.3µM*,18.4µM*,x,x,x,x
SMILES,DT40 TDP1 no CPT,TDP1 cell CPT,HT1080 IDH1KD tx,HT1080-NT tox,IL1B secr inh,uPA generation
COc1ccc(OC)c(C2CC(=O)c3c([nH]c(C(=O)OCc4ccc(C)cc4)c3C)C2)c1 (stereo not drawn),0.651µM*,4.61µM*,x,x,x,x
Cc1ccc(C)n1-c1nnc(N2CCCC(C(=O)NCc3ccc(F)cc3)C2)s1 (stereo not drawn),8.2µM*,18.4µM*,x,x,x,x
CCC(C)NC(=O)c1ccc(CSCc2ccc(Cl)cc2)o1 (stereo not drawn),25.9µM*,-24.7%,-4.6%,1.0%,-10.6,-1.8%
O=C(CCn1c(=O)c2cccn2c2ccc(F)cc21)NCCc1ccccc1,18.4µM*,20.6µM*,1.0%,13.6%,-7.2,4.4%
O=S1(=O)C[C@H](N2CCN(CC3CC3)CC2)[C@@H](COCc2ccccc2)N1,u,u,9.3%,-11.8%,15.0,x
Cc1cccc(C(C)C)c1NS(=O)(=O)c1cn(C)nc1C,4.2%,4.5%,9.9%,7.1%,8.5,0.0%
CCC(C)C(NS(=O)(=O)c1ccc(C)cc1)C(=O)N1CCOCCOCCOCC1 (stereo not drawn),6.5%,u,-13.0%,1.2%,11.3,-1.9%
COc1ccc(/C=C/c2ccc3ccccc3[n+]2C)c(OC)c1OC,1.12µM*,1.41µM*,x,x,x,x
COCCn1c(SCC(=O)Nc2ccccc2)nc2c(oc3ccccc32)c1=O,u,-27.5%,-1.3%,1.4%,-15.7,2.8%
CCNC(=O)c1cc2c(c(-c3cccc(-c4cccc(C(=O)N(C)C)c4)c3)n1)[C@H](CCO)N(S(=O)C(C)(C)C)C2 (stereo partly drawn),u,-5.0%,3.2%,1.3%,0.0,x
Cc1ccc(C)c(S(=O)(=O)NCc2ccc(C(=O)N3CCCCCC3)cc2)c1,23.1µM*,u,-0.5%,-5.8%,4.8,-0.9%
